Compound activity deposited in PubChem by National Center for Advancing Translational Sciences (NCATS).
Hits are enriched below; roughly 19% of the tested compounds scored in any of these assays.
DT40 TDP1 no CPT: qHTS for Inhibitors of human tyrosyl-DNA phosphodiesterase 1 (TDP1): qHTS in cells in absence of CPT | DT40 Tdp1-/- hTDP1 cells, no CPT, ATP luminescence, 48 h | hit rate 15% among 420,000 | Potency, µM (titrated, usually from 46.2 µM), without a hit: at the highest dose activity change, negative = growth inhibition, hits mostly inhibitors; also: potency is read from the fitted curve at half-maximal effect; nearly all actives have a fitted effect of over 55% in size
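Chicken DT40 Tdp1-/- cells stably complemented with human TDP1 were seeded at 400 cells/well with DMSO in place of 20 nM camptothecin. After compound pinning, cells grew at least 48 hr at 37 °C; viability read by CellTiter-Glo luminescence.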
HT1080NT lethal: qHTS for induction of synthetic lethality in tumor cells producing 2HG: qHTS for the HT-1080-NT fibrosarcoma cell line; Potency, µM (top dose mostly 46.1 µM), for the others: top-dose activity, negative = less viability, most hits filed as cytotoxic; HT-1080-NT fibrosarcoma viability, CellTiter-Glo ATP luminescence, 48 h; hit rate 1.6% among 360,000;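 also: NT is the 2HG producing partner of a matched IDH1 knockdown line; potency is read from the fitted curve at half-maximal effect; 0% = DMSO-treated cells and -100% = media-only wells without cells; nearly all actives have a fitted effect of over 55% in size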
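Toxicity toward the 2HG-producing NT line was scored as %Activity, normalised to DMSO and no-cell wells, from CellTiter-Glo luminescence after 48 hours' treatment.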
TDP1 cell CPT: qHTS for Inhibitors of human tyrosyl-DNA phosphodiesterase 1 (TDP1): qHTS in cells in presence of CPT; chicken DT40 Tdp1-/-;hTDP1 cells + 20 nM CPT, ATP luminescence, 48 h; Potency, µM (highest dose often 46.2 µM), without a hit: at the highest dose activity change, negative = growth inhibition, hits mostly inhibitors; hit rate 12% among 420,000; also: potency is read from the fitted curve at half-maximal effect; nearly all actives have a fitted effect of over 55% in size
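Cell growth measured by CellTiter-Glo luminescence after a minimum 48 h, 37 C compound exposure with 20 nM CPT in Tdp1-knockout DT40 cells stably expressing hTDP1, seeded 400/well; qHTS titration format.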
HT1080 IDH1KD tx: qHTS for induction of synthetic lethality in tumor cells producing 2HG: qHTS for the HT-1080-IDH1KD cell line; hit rate 2% among 360,000; HT-1080 IDH1 knockdown viability, ATP luminescence, 48 h; AID 686971, 2013; Potency, µM (highest dose often 46.1 µM), for inactives: at the top dose activity, negative = toxicity, most hits filed as cytotoxic;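 also: potency is read from the fitted curve at half-maximal effect; 0% = DMSO wells and -100% = cell-free medium wells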
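Cytotoxicity counter-line: IDH1KD HT-1080, 48 h, CellTiter-Glo. Curves classed by r2, magnitude and activity.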
IL1B secr inh: qHTS for Inhibitors of Inflammasome Signaling: IL-1-beta AlphaLISA Primary Screen; THP-1 LPS/ATP IL-1B secretion, AlphaLISA, 16 h; hits give low values; activity change, % at 57.5 µM; hit rate 4.7% among 360,000; AID 743279, 2014; in the data active = activity change below about -50%; inconclusive = mostly about -30% to -49%
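Secreted IL-1B measured by AlphaLISA bead assay after 16 h compound exposure of THP-1 cells; compounds (final up to 57.5 uM) added 1 h before LPS (250 ng/mL) and ATP (1.25 mM) stimulation; lower signal means less secretion.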
Starred values were filed as active, the others as inactive; ? = inconclusive; nt = not tested or not shown; [ ] = another dose, or the depositor's remark. Unless noted, calls follow the shape of the dose curve; as a rule, active = well fitted curve in the direction sought with a large enough effect; inconclusive = small, poorly fitted or top-dose-only effect, or another doubt; inactive = no such curve, though single readings can be large; an effect the other way counts as inactive or inconclusive. Unless noted, % is scaled to controls: 0 for no effect and ±100 for the full control effect.

SMILES | DT40 TDP1 no CPT | HT1080NT lethal | TDP1 cell CPT | HT1080 IDH1KD tx | IL1B secr inh
CCOc1ccc(-c2nnc(SCc3nc4ccccc4[nH]3)n2N)cc1 | -1.7% | 4.8% | -19.9% | 6.0% | -63.6*
CCN(CC)CCCNC(=O)c1c2c(nc3ccccc13)C(=O)N(C1CCCCC1)C2 | -13.5% | nt | -2.6% | nt | nt
Cc1ccc(C)c(N2CCN(C(c3ccc(F)cc3)c3nnc(-c4ccccc4)o3)CC2)c1 (stereo not drawn) | 14.6µM* | nt | ? | nt | nt
Cc1ccc(CNc2ncc(-c3ccc4c(c3)OCO4)n2C)cc1 | 20.6µM* | -19.5% | ? | -11.2% | -9.0
O=c1cc(-c2ccccc2O)oc2cc(O)cc(O)c12 | 21.1µM* | nt | 29.9µM* | nt | nt
CC(C)Oc1ccc(CNC(=O)c2ccc(CN3CC(=O)N4CCCCC4C3=O)cc2)cc1 (stereo not drawn) | -3.6% | nt | 0.4% | nt | nt
COc1ccc(OC)c(NC(=O)CSC2=NN3CCCC(=O)N=C3S2)c1 | ? | 4.5% | ? | -11.3% | 32.9
CCCCNC(=O)CO/N=C(\C)c1cc2ccccc2o1 | ? | 5.2% | ? | 5.2% | -23.7
CCOC(=O)C1(CCC(C)C)CC(CSc2nc3ccccc3[nH]2)OC1=O (stereo not drawn) | 18.4µM* | -1.8% | 11.6µM* | 1.9% | 24.9
COc1ccccc1Cc1nc2ccccc2nc1SCC(=O)NCCc1ccccc1 | -21.7% | nt | -16.3% | nt | nt
O=C1CC(/C=C/c2ccc(Cl)cc2)=Nc2ccccc2N1 | 14.6µM* | ? | ? | -19.0% | -93.8*
C=CCNCC(=O)N1N=C(c2ccc3ccccc3c2)CC1c1ccc(OC)cc1 (stereo not drawn) | 13µM* | 23.1µM* | 8.2µM* | 23.1µM* | 0.0
CCOc1ccc(-c2cc(CCCC(=O)NCc3ccco3)no2)cc1 | 20.6µM* | 9.3% | ? | 6.4% | 17.7
COc1ccccc1NC(=O)c1cc(S(=O)(=O)N2CCN(c3ccccc3Cl)CC2)ccc1F | -70.2% | nt | ? | nt | nt
C[C@@H]1C(=O)CC2C(C)(C)CCC[C@]2(C)[C@@]1(O)CCc1ccoc1 (stereo partly drawn) | -10.3%[9.04 µM] | nt | -13.7%[9.04 µM] | nt | nt
CC(NCc1ccc(S(N)(=O)=O)cc1)C(=O)Nc1ccc([N+](=O)[O-])cc1Cl (stereo not drawn) | ? | -14.9% | -12.3% | -29.6% | -6.7
COc1ccc(Cn2c(C3CCCCC3)nc3c(c(=O)c4ccccc4n3C)c2=O)cc1 | 16.4µM* | 3.3% | ? | 5.7% | 19.5
CCOc1ccc(-c2nc(-c3ccccc3)no2)cc1OCC | ? | 6.3% | ? | 4.3% | -3.4
Cc1c(N2C(=O)/C(=C\c3ccccc3O)SC2=S)c(=O)n(-c2ccccc2)n1C | ? | -5.9% | 7.31µM* | 4.1% | ?
Cn1c(=O)n(C)c2cc([N+](=O)[O-])c(N3CCN(S(=O)(=O)c4ccc(C(C)(C)C)cc4)CC3)cc21 | ? | 5.4% | 20.6µM* | -13.1% | -29.7
CC(=O)NC(Cc1ccc([N+](=O)[O-])cc1)C(=O)NCC(N)C(=O)c1ccccc1 (stereo not drawn) | 5.62µM* | -2.1% | 22.4µM* | -2.6% | nt
Cc1ccc(C)c(C(=O)N(Cc2nc(-c3ccc(Cl)cc3)no2)C(C)C)c1 | 18.4µM* | -0.2% | ? | -18.0% | -8.4
CC(=O)N1c2ccc(S(=O)(=O)N3CCC(C(=O)Nc4ccc(F)cc4)CC3)cc2CC1C (stereo not drawn) | 13µM* | -1.5% | 18.4µM* | -13.8% | -15.2
O=C(c1ccco1)N1CCN(C(=O)c2cnn(-c3cccc(F)c3)c2C2CCNCC2)CC1 | 22.8% | -2.0% | -7.6% | 1.4% | 6.7
CC(C)C(=O)N1CCC1(C)C(=O)Nc1cc(-c2ccccc2)nn1C (stereo not drawn) | -28.0% | -0.5% | ? | -0.7% | 10.0
